NS1 function inh – blocks influenza NS1 protein function | Potency, µM (top dose mostly 46.1 µM), inactives show top-dose activity, positive = more growth | actives 0.4% (n = 270,000) | AID 2326; calls by dose curve; further: actives are rising curves; nearly all actives have a fitted effect of over 50% in size
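Compounds were scored for reversing the slow growth caused by influenza A NS1 in S. cerevisiae, measured by optical density at 600 nm. Assay medium contained 2% galactose at pH 6.0; NS1-free yeast of the same strain were the positive control.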
HCV inhibitor – HCV inhibition | Huh7.5.1 HCVcc-Cre infection, luciferase reporter, 44 h | Potency, µM (titrated, usually from 41.8 µM), inactives show at the top dose activity change, negative = inhibition, actives largely listed as inhibitors | actives 3.4% (n = 340,000); further: on the % scale 0 is the no-effect control and ±100 the full control effect
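Seed cells (1,000/well) for 4 h; treat with compound and infect with HCVcc-Cre, moi about 0.5. Incubate 44 h, then detect luciferase activity.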
Pf growth 48h – inhibits P. falciparum growth in the first generation, 48 h. P. falciparum luciferase growth in erythrocytes, 48 h. AID 504832. actives 5.9% (n = 310,000). Potency, µM (top dose mostly 28.7 µM), for inactives: top-dose activity change, negative = inhibition, actives largely listed as inhibitors; further: on the % scale 0 is the no-effect control and ±100 the full control effect
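Luciferase-expressing P. falciparum in infected erythrocytes (2% hematocrit, 0.1% parasitemia final) in RPMI 1640/0.5% Albumax were exposed to compound for 48 hours at 37 C, 5% CO2; growth read as luminescence.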
Vaccinia Venus – vaccinia inhibition (Venus reporter). Vaccinia virus Venus reporter expression, fluorescence. Potency, µM (titrated, usually from 36.5 µM), without a hit: at the top dose activity change, negative = inhibition, most hits filed as inhibitors. actives 0.46% (n = 330,000). AID 720580; calls by dose curve; tested in A549 cells; further: on the % scale 0 is the no-effect control and ±100 the full control effect; nearly all actives have a fitted effect of over 30% in size
Pf growth 96h – inhibits malaria parasite growth, 96 h; P. falciparum luciferase reporter growth, 96 h; Potency, µM (series often up to 28.7 µM), for inactives: at the highest dose activity change, negative = inhibition, usual class: inhibitors; actives 6.9% (n = 320,000); further: on the % scale 0 is the no-effect control and ±100 the full control effect
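P. falciparum expressing integrated firefly luciferase grown in erythrocytes (2% hematocrit, 0.05% parasitemia final) with compounds for 96 hours at 37 C, 5% CO2. Growth inhibition read as loss of luminescence after adding luciferase detection reagent.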
VACV mCherry inh – inhibitors of vaccinia virus infection (mCherry reporter signal) | Vaccinia virus mCherry reporter infection, fluorescence | Potency, µM (series often up to 36.5 µM), inactives show at the highest dose activity change, negative = inhibition, most hits filed as inhibitors | actives 0.63% (n = 310,000) | AID 720579; calls by dose curve; tested in A549 cells; further: on the % scale 0 is the no-effect control and ±100 the full control effect; nearly all actives have a fitted effect of over 35% in size
* = called active by the depositor; i = inactive; u = inconclusive; x = not tested or not shown; [ ] = dose if it differs, or a comment. This is a sample that favours compounds with a hit; in the whole collection about 11% have one here. Unless noted, the call rests on the fitted dose curve; in most records, active means well fitted inhibition curve with a large enough effect; inconclusive means small, poorly fitted or top-dose-only effect, or another doubt; inactive means no such curve, though single readings can be large or run the other way. Potency means the concentration at half of the fitted maximal effect.

SMILES	NS1 function inh	HCV inhibitor	Pf growth 48h	Vaccinia Venus	Pf growth 96h	VACV mCherry inh
O=C(Nc1ccc(Oc2ccccc2)nc1)C1CCCCN1Cc1ccc(O)cc1 (stereo not drawn)	13%	x	u	x	u	x
O=C(CCC(=O)N1CCN(c2ccc(O)cc2)CC1)c1ccc(Br)cc1	0%	x	25%	x	9.3µM*	x
COCc1cc(CN2CCN(C)CC2)c(O)c2ncccc12	u	u	x	x	8.3µM*	x
O=C1CSC(c2ccccc2F)N1c1ccccc1F (stereo not drawn)	2%	6%	x	x	47%	x
COc1ccc(NS(=O)(=O)c2ccc(C)c(C(=O)NC3CCN(Cc4ccccc4)CC3)c2)cc1	-1%	x	10µM*	-24%	7.4µM*	-10%
CCN(c1ccccc1)S(=O)(=O)c1cccc(C(=O)NCC(c2ccco2)N2CCCC2)c1 (stereo not drawn)	16%	10µM*	u	-26%	u	-8%
COCCOc1ccc(C(F)(F)F)cc1NC(=O)COC(=O)C12CC3CC(CC(O)(C3)C1)C2	-1%	-13%	2.3µM*	-7%	u	-13%
CC(=O)c1c(C)[nH]c(C(=O)OCC(=O)NCCCc2ccccc2)c1C	x	u	u	x	9.3µM*	x
Cc1ccc(-c2csc(NC(=O)COC(=O)c3cccc(S(=O)(=O)N4CCOCC4)c3)n2)cc1	-15%	-7%	80%	x	0%	x
O=C(COc1ccc(F)cc1)Nc1cc(S(=O)(=O)N2CCCCC2)ccc1N1CCCCC1	x	u	3.7µM*	-20%	7.4µM*	-19%
O=c1c2ccccc2c(-c2ccc(Cl)cc2)nn1-c1ccccc1	6%	u	3.3µM*	x	u	x
COc1ccc(-c2csc(NC(=O)c3ccccc3NS(=O)(=O)c3ccc(F)c(F)c3)n2)cc1	0%	2.8µM*	1.9µM*	u	u	u
O=C(CSCc1ccccc1)Nc1ccc2c(c1)C(=O)NC2=O	x	-15%	11%[5.75 µM]	-11%	-24%	-2%
Cc1cccc(OCCNC(=O)c2cc(C3CC3)nc3c2cnn3C(C)C)c1	x	x	x	-8%	x	i
CC(C)(C)OC(=O)N1CCC[C@H]1C(=O)N/N=C/c1ccc2ncccc2c1	-2%	-6%	u	-19%	12µM*	i
CCOc1ccccc1N1CCN(C(=O)C(Sc2ccccc2)c2ccccc2)CC1 (stereo not drawn)	-4%	-12%	u	-19%	187%	x
Cc1nn(C)c(=O)n1-c1ccc(Oc2ccccc2)cc1	-1%	1%	52%	x	42%	x
COc1ccc(SC[C@H](Cc2ccccc2)N2CCN(C)CCC2=O)cc1	1%	6%	13µM*	-7%	10µM*	i
COc1ccc(CN2CCC(n3nccc3NC(=O)C3CCCC3)CC2)cc1	7%	-5%	u	x	23%	x
CCOC(=O)N1CCN(c2ccc(S(=O)(=O)N3CCOCC3)cn2)CC1	x	10%	x	0%	x	i
CN(CCn1ccnc1)Cc1cn(-c2ccccc2)nc1-c1ccc2c(c1)OCO2	9%	-2%	u	-6%	45%	i
COc1ccc(CCn2nnnc2C(C(C)C)N2CCN(c3ncccn3)CC2)cc1OC (stereo not drawn)	-23%	u	9.3µM*	-17%	u	8%
CC1(C)N=C(N)N=C(N)N1c1ccc(OCCCOc2ccccc2)c(Cl)c1	-7%	u	0.026µM*	u	0.023µM*	u
Clc1ccc(CN2CC[C@H]3C=CCc4cccc(c43)C2)cc1	x	-20%	3.7µM*	0%	1.9µM*	u
O=C(O)CC1CCC(=C(Cl)Cl)C1 (stereo not drawn)	-62%	-1%	-1%	1%	12µM*	0%
SMILES	NS1 function inh	HCV inhibitor	Pf growth 48h	Vaccinia Venus	Pf growth 96h	VACV mCherry inh
CCCCN=C1NN=C(c2cccc([N+](=O)[O-])c2)CS1	x	-11%	-14%	-6%	8%	-29%
CCNC(=O)C1CCCN(c2ncnc3onc(C)c23)C1 (stereo not drawn)	x	x	x	-13%	x	0%
O=C(CC1CCCC1)Nc1cc(C(F)(F)F)ccc1-n1cncn1	x	u	u	x	-37%	x
CC(=O)Nc1nc(-c2ccccc2)nc(-c2ccccc2OC(C)=O)n1	-40%	2.8µM*	u	u	u	u
CC(=O)c1cccc(NC(=S)NCCCCc2ccccc2)c1	-11%	0%	-22%	-21%	9.3µM*	-6%
C=C(C)c1cccc(C(C)(C)NC(=O)NCc2cccnc2)c1	-1%	23%	0%	-2%	u	-2%
COc1cccc(OC)c1-c1nn2c(-c3cc(-c4ccccc4)n[nH]3)nnc2s1	6%	u	2.1µM*	-24%	-21%	-24%
Cc1nn2c(=O)cc(COC(=O)c3cccc(NC(=O)c4ccc(F)cc4)c3)nc2s1	x	x	x	-16%	x	-13%
COc1ccc(Cl)cc1N(CC(=O)NCCSc1ccccn1)S(=O)(=O)c1ccccc1	5%	2%	-17%	-4%	1.7µM*	u
N#CCc1nc2ccc(S(=O)(=O)N3CCOCC3)cc2s1	16%	u	15µM*	403%	13µM*	-14%
CCOc1ccc(C(=O)Nc2cccc(-c3cc4ccccc4oc3=O)c2)cc1[N+](=O)[O-]	6%	u	u	-30%	u	u
COc1ccc(S(=O)(=O)NCC(c2cccs2)N2CCc3ccccc3C2)cc1 (stereo not drawn)	x	2%	-24%	-18%	6%	-1%
O=C(O)CNc1nc(-c2ccccc2)nc2c1oc1ccccc12	3%	3%	-4%	8%	-1%	-5%
CC(/C=N/NC(=O)Cn1cnc2c1c(=O)n(C)c(=O)n2C)=C\c1ccccc1	-3%	6%	9%	-7%	-22%	-11%
[O-][n+]1onc2c1CCC(=N/O)/C2=N\Nc1ccccc1	9%	x	7.4µM*	x	4.7µM*	x
Cn1nnnc1NCc1cccc(Cl)c1	3%	8%	5%	-6%	0%	-1%
